Rows were chosen to be rich in hits. Some 8% of all compounds tested hit in one or more screens of this group.
Coupling enz: counter-screen for Giardia aldolase inhibitors: coupling enzyme system. coupling enzyme system counterscreen, AmpLite Red fluorescence. activity change, negative = inhibition, % at 58.2 µM, hits read low. hit rate 0.67% among 290,000. AID 2472; in the data active = activity change below about -30%
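Coupling enzymes only (glyceraldehyde-3-phosphate) + compound, at 57.5 uM final, 10 min RT; add substrate/coupling/AmpLite Red mix, 20 min RT; fluorescence ex 525/em 598 nm. Actives flag coupling-system interference.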
ELG1 DNA repair: inhibitors of ELG1-dependent DNA repair in HEK293T cells | HEK293T ELG1-luciferase reporter, luminescence, 16 h; DNA damage induced by 5-fluorouridine | AID 504467 | Potency, µM (highest dose often 46.1 µM), without a hit: at the highest dose activity change, negative = inhibition, usual class: inhibitors | hit rate 2.3% among 330,000; note: potency is the fitted concentration of half-maximal effect; nearly all actives have a fitted effect of over 55% in size
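5-Fluorouridine DNA damage + compound/DMSO, 2,000 cells/well, 16 h, 37 °C/5% CO2. ONE-Glo, 30 min RT, luminescence. Readout = decrease in reporter signal.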
TSHR antagonist: blocks TSH signaling through the human TSH receptor; P16473; TSHR-expressing cells, TSH-stimulated cAMP HTRF, 2 h; stronger effect = lower value; activity change, negative = inhibition, % at 11.5 µM; hit rate 0.2% among 330,000; AID 504810;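 active = activity change below a set negative limit, meaning inhibition stronger than a set level, cut at about -70% in these data; inconclusive = activity change between two set negative limits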
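Competitive HTRF cAMP read-out (cryptate anti-cAMP antibody, cAMP-d2; 30 min, room temperature) in freshly harvested TSHR cells. Compounds added before TSH at EC80 (4nM final), followed by 2 hours' incubation at 37 deg C.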
RORg inh: inhibitors of mouse ROR gamma transcriptional activity. P51450. Drosophila S2 Gal4-RORgamma UAS-luciferase reporter, 20 h. hit rate 5.4% among 310,000. Potency, µM (top dose mostly 53.6 µM), without a hit: at the highest dose activity change, negative = inhibition, usual class: inhibitors. AID 2551; note: potency is the fitted concentration of half-maximal effect; nearly all actives have a fitted effect of over 60% in size
Target sequence (P51450 whole entry, looked up, the tested form may be a part): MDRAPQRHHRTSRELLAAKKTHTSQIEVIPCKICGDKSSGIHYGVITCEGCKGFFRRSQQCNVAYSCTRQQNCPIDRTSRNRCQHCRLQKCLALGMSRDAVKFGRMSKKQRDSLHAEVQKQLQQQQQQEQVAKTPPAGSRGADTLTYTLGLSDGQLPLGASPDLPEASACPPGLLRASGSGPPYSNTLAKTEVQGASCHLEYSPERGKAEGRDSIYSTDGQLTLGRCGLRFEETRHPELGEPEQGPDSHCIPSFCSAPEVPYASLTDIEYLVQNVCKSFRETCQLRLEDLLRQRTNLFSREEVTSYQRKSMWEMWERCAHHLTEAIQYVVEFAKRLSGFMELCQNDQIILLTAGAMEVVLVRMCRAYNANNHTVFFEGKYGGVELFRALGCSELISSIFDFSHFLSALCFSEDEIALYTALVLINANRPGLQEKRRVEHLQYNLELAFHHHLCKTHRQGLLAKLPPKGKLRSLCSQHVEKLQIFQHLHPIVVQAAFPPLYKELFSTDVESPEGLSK
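Luminescence from a UAS-regulated Photinus luciferase reporter in stably transfected Drosophila Schneider cells is measured; decreased signal marks ROR gamma inhibition. Fusion expression is induced by 700 uM copper sulfate for 20 hr.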
VP16 counter: inhibits Gal4-VP16 luciferase reporter, ROR gamma counter-screen. Potency, µM (highest dose often 53.6 µM), for inactives: at the highest dose activity, negative = inhibition, usual class: inhibitors. hit rate 3.5% among 310,000. AID 2546. Drosophila S2 Gal4-VP16 UAS-luciferase, luminescence, 20 h;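 note: Gal4-VP16 expression switched on by copper sulfate through the metallothionein promoter; potency is the fitted concentration of half-maximal effect; nearly all actives have a fitted effect of over 50% in size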
* hit, by the source's call; ? = inconclusive; nt = no result given; ! = not confirmed by another sample; [ ] = remark or other dose. Unless noted, calls come from the whole dose curve; as a rule, active = well fitted curve in the direction sought with a large enough effect; inconclusive = small, poorly fitted or top-dose-only effect, or another doubt; inactive = no such curve, though single readings can be large; an effect the other way counts as inactive or inconclusive. % is set by controls: 0 for no effect and ±100 for the full control effect.

SMILES	Coupling enz	ELG1 DNA repair	TSHR antagonist	RORg inh	VP16 counter
Cc1ccc(-c2nn(C)c(=O)c3ccccc23)cc1CNC(=O)/C=C/c1ccccc1	3	16µM*	18	15%	-11%
CC(=O)O[C@@H]1[C@@H](O)C2OC3C=C(C)C(=O)[C@@H](O)[C@]3(CO)C1(C)C21CO1 (stereo not given in full)	0	nt	nt	0.63µM*	0.11µM*
CCSC(=O)Cl	nt	nt	nt	-7%	7%
CC(=O)O[C@H]1CC[C@]2(C=O)C3CC[C@]4(C)[C@@H](C5=CC(=O)OC5)CC[C@]4(O)C3CC[C@]2(O)C1 (stereo not given in full)	1	nt	nt	-5%	5%
C[C@H]1O[C@@H](O[C@H]2[C@@H](O)C[C@H](O[C@H]3[C@@H](O)C[C@H](O[C@H]4CC[C@@]5(C)[C@H](CC[C@@H]6[C@@H]5CC[C@]5(C)[C@@H](C7=CC(=O)OC7)CC[C@]65O)C4)O[C@@H]3C)O[C@@H]2C)C[C@H](O)[C@@H]1O	-1	0.15µM*	?	1.6µM*	-12%
C#C[C@]1(O)CCC2C3CCC4=C/C(=N/OCC(=O)NC(C)C(=O)NC(CCSC)C(=O)O)CC[C@]4(C)C3CC[C@@]21C (stereo not given in full)	-1	8.2µM*	5	-19%	-7%
CCCCn1cc[n+](C)c1	1	nt	nt	?	-7%
CCOC(=O)c1c(C)n(Cc2ccccc2)c2ccc(OCC(O)CN3C(=O)CNC3=O)cc12 (stereo not given)	-1	?	7	7%	-4%
FC(F)(F)c1ccc(Cl)cc1	nt	nt	nt	-5%	-3%
CCC1CN2CCC1CC2C(O)c1ccnc2ccccc12 (stereo not given)	10	nt	nt	6%	-6%
CC(C)n1c(N2CCN(S(=O)(=O)c3cccc([N+](=O)[O-])c3)CC2)nc2ccccc21	-1	23µM*	-12	?	0%
Cc1ccc(CN2C3CCCC2CC(NC(=S)NCc2ccccc2)C3)cc1 (stereo not given)	2	-4%	7	2.8µM*	18µM*
CN1CC(CNC(=O)OCc2ccccc2)CC2c3cccc4c3c(cn4C)CC21 (stereo not given)	-3	nt	nt	16µM*	?
C=CC(N)=O	nt	nt	nt	-7%	6%
O=C1/C(=C/c2ccccc2)C[C@@]2(O)[C@H]3Cc4ccc(O)c5c4[C@@]2(CCN3CC2CC2)C1O5 (stereo not given in full)	nt	18µM*	9	nt	nt
CN(C)C(=O)Nc1ccc(-n2nc(C(C)(C)C)oc2=O)c(Cl)c1	0	nt	nt	24%	-18%
CCC(C)C(=O)N[C@@H](c1ccccc1)[C@@H](O)C(=O)O[C@H]1C[C@@]2(O)[C@@H](OC(=O)c3ccccc3)C3[C@](C)(C(=O)[C@H](OC(C)=O)C(=C1C)C2(C)C)[C@@H](O)C[C@H]1OC[C@@]31OC(C)=O (stereo not given in full)	-4	-17%	0	?	-19%
CN1CCC(N(C)c2nc(-c3ccc([N+](=O)[O-])cc3)nc3ccccc23)CC1	0	?	15	-23%	?
Cc1ccc2c(c1)Cc1c(C(=O)NN3CCCCC3)nn(-c3ccc(Cl)cc3Cl)c1-2	-19	nt	nt	?	-5%
C/C(=N\NC(N)=S)C12CC3CC(CC(C3)C1)C2	1	?	-42	1.8µM*	2.5µM*
O=[N+]([O-])c1ccc(-c2[se]c3ccccc3c2I)cc1	3	nt	nt	41%	6%
CC1CC(O)[C@]2(O)[C@]13CC(=O)OC[C@@]2(C)[C@@](C)(O)C(=O)C3 (stereo not given in full)	2	nt	nt	-11%	6%
c1ccc(CCCN2CCN(CCOC(c3ccccc3)c3ccccc3)CC2)cc1	0	nt	5	32µM*	?
C#CCOc1ccc2c(c1)c(C(C)=O)c(C)n2Cc1ccccc1	2	21µM*	4	?	-1%
CCCc1cc2c(n1Cc1cccc(Cl)c1)C(C)C1CN(C(=O)c3ccccc3)C(C)(C(=O)OC)C21 (stereo not given)	-10	nt	nt	?	6%
SMILES	Coupling enz	ELG1 DNA repair	TSHR antagonist	RORg inh	VP16 counter
Cc1nccc2c1[nH]c1ccccc12	2	-2%	-5	-24%	-14%
O=c1[nH]c(=S)[nH]c(O)c1N=Nc1cc2c(cc1[N+](=O)[O-])OCO2	1	24%	-13	-39%	-3%
CC(C)NS(=O)(=O)c1ccc(OCC(=O)N2CCN(Cc3ccccc3)CC2)c(Cl)c1	1	-10%	3	?	20µM*
c1ccc(N2CC3(CCNCC3)C2)nc1	1	nt	nt	-18%	-8%
Cc1nnc2n1-c1ccc(Cl)cc1C(c1ccccc1)=NC2	1	nt	2	2.5µM*	25%
Cc1cccc(N2CCc3c2nc2ccccc2c3N)c1	-34*!	?	14	?	19%
N#CC(C#N)=Cc1ccc(O)c(O)c1	7	8%	-24	16µM*	14µM*!
CN1C(=O)CCS(=O)(=O)[C@H]1c1ccc(Cl)cc1	1	nt	nt	?	-4%
C[C@@]12CCC(=O)C[C@@H]1CC[C@@H]1[C@@H]2CC[C@]2(C)C(=O)CC[C@@H]12	4	nt	nt	-7%	5%
N#CC(C(=O)C12CC3CC(CC(C3)C1)C2)c1nc2ccccc2[nH]1 (stereo not given)	0	-11%	-3	4µM*	10µM*
CCN(CC)C(=O)N[C@H]1C=C2c3cccc4[nH]cc(c34)C[C@@H]2N(C)C1	-10	nt	nt	-6%[16.9 µM]	-6%[17 µM]
Fc1ccc(C(OCCN2CCCC2)c2ccc(F)cc2)cc1	3	-4%	3	-36%	-8%
S=C=Nc1ccccn1	2	?	3	5µM*	?
F/C(COc1ccc2c(c1)[nH]c1ccccc12)=C1/CN2CCC1CC2	2	nt	nt	13%	3%
CCC(C)OC(=O)c1c(N)n(Cc2cccs2)c2nc3ccccc3nc12 (stereo not given)	-8	?	8	?	?
Nc1c(C(=O)NCCc2ccccc2)c2nc3ccccc3nc2n1CCN1CCOCC1	-6	?	1	2%	-23%
